SMN2 splice enh: enhancers of SMN2 splice variant expression | AID 1458 | HEK293 SMN2-luciferase splicing reporter, luminescence, 30-36 h | Potency, µM (highest dose often 46.1 µM), for the others: at the highest dose activity change, positive = activation, hits mostly activators | 210,000 tested, 2.8% active; also: % of control where 0% means no effect; nearly all actives have a fitted effect of over 55% in size
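HEK293 cells carry an SMN2 minigene-luciferase reporter in which exon 7 inclusion puts luciferase in frame. Cells were seeded at 2000 cells/well, attached for 10-12 hours, then exposed to compounds for 30-36 hours at 37C before ONE-Glo luminescence.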
Rab9 prom act: Rab9 promoter activation; AID 485297; Potency, µM (series often up to 9.22 µM), inactives show top-dose activation, negative = inhibition, hits mostly activators; 320,000 tested, 2.8% active; Huh7 Rab9 promoter-luciferase reporter, luminescence, 24 h; also: % of control where 0% means no effect; nearly all actives have a fitted effect of over 60% in size
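Promoter activation is measured as luciferase luminescence in Huh7 cells stably transfected with a Rab9 promoter–luciferase construct, following 24 h compound exposure at 37 °C and 10 min reagent incubation at ambient temperature.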
Luc counter: blocks Kinase-Glo luciferase, a counter-screen artifact; Potency, µM (titrated, usually from 38.3 µM), without a hit: at the top dose activity change, negative = inhibition, usual class: inhibitors; AID 1379; 200,000 tested, 0.28% active; Kinase-Glo luciferase, ATP luminescence, 8 min; Q27757; also: % is scaled to controls: 0 for no effect and ±100 for the full control effect; nearly all actives have a fitted effect of over 60% in size
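Substrate mix (final 50 mM imidazole pH 7.2, 50 mM KCl, 7 mM MgCl2, 10 uM ATP, 0.01% Tween 20, 0.05% BSA) plus pin-tool compound, then Kinase-Glo detection mix; 8 min ambient, luminescence read.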
NPC1 promoter act: activates the NPC1 promoter. Potency, µM (doses to about 9.22 µM), inactives show at the top dose activation, usual class: activators. 320,000 tested, 2.4% active. Huh7 NPC1 promoter luciferase reporter, 24 h; also: % of control where 0% means no effect; nearly all actives have a fitted effect of over 60% in size
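In 1536-well qHTS, Huh7 cells harboring an NPC1 promoter–luciferase construct received compound for 24 h; activation was quantified by luminescence following luciferase reagent addition.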
FLuc counter: inhibits or activates purified firefly luciferase, miR-21 counter-screen; P08659; purified FLuc, Km substrates, luminescence inhibition; Potency, µM (series often up to 57.5 µM), for the others: at the highest dose activity change, negative = inhibition, actives largely listed as inhibitors; 360,000 tested, 6.9% active; AID 588342;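 also: plate controls were vehicle for no effect and reference inhibitor for full effect; nearly all actives have a fitted effect of over 55% in size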
Target sequence (P08659 whole entry, looked up): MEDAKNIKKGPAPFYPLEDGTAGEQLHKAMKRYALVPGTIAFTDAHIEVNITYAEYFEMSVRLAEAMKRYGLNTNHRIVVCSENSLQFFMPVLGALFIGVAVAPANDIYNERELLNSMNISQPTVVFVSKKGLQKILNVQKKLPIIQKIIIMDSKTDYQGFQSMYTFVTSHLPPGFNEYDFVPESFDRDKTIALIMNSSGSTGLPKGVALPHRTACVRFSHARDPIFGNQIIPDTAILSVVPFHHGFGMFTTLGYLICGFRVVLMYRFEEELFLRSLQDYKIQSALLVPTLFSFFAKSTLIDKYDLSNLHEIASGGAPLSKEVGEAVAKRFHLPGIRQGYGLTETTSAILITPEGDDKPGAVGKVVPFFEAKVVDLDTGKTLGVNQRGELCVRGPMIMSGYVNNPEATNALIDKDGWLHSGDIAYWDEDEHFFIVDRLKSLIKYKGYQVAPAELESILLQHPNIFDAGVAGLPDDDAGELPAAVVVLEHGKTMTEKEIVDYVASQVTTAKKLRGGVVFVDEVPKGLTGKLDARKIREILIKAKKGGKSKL
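Purified P. pyralis luciferase (10nM final) with 10uM D-luciferin and 10uM ATP (Km levels) in 50mM Tris acetate pH 7.5, 10mM Mg acetate, 0.01% Tween-20, 0.05% BSA; qHTS 6-point titration, ~60 µM downward; luminescence read.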
ELG1 genotoxic: genotoxicity induction in ELG1-luciferase HEK293T cells. HEK293T ELG1-luciferase reporter, luminescence, 16 h. Potency, µM (doses to about 46 µM), for the others: at the top dose activity change, positive = activation, hits mostly activators. 330,000 tested, 1.3% active. AID 504466; also: % of control where 0% means no effect; nearly all actives have a fitted effect of over 60% in size
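Genotoxic stress is detected as increased luminescence from luciferase-tagged ELG1 in HEK293T cells, measured with ONE-Glo after a 16 hr treatment at 37 °C.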
The depositor's hits bear a star; ? = inconclusive; / = not tested or not shown; [ ] = another dose, or the depositor's remark. Rows were chosen to be rich in hits. Some 7.3% of all compounds tested hit in one or more screens of this group. Calls follow the shape of the dose curve; as a rule, active = well fitted curve in the direction sought with a large enough effect; inconclusive = small, poorly fitted or top-dose-only effect, or another doubt; inactive = no such curve, though single readings can be large; an effect the other way counts as inactive or inconclusive. Potency is read from the fitted curve at half-maximal effect.

SMILES	SMN2 splice enh	Rab9 prom act	Luc counter	NPC1 promoter act	FLuc counter	ELG1 genotoxic
C/C(=N\Nc1nc2ccccc2c(=O)n1O)c1ccco1	/	3.2µM*	/	30%	11µM*	?
CCc1cc(C(=O)NNC(=S)NCc2ccccc2)cs1	-15%	0%	-4%	-3%	-13%	1%
Cc1oc2c(c1C(=O)Nc1cccc(C(=O)O)c1)CCCC2	14%	?	-1%	?	19µM*	?
Cc1ccc(C(=O)NCCn2ccc3ccccc32)cc1[N+](=O)[O-]	?	21%	3%	21%	-18%	-3%
C/C(=N\Nc1nc2ccccc2s1)c1cccs1	/	3.5µM*	-17%	?	0.67µM*	?
CC#CCN1c2ccccc2[C@]23C[C@@H](C(=O)OC)N(S(=O)(=O)c4ccc5c(c4)OCCN5C)C2=NC(C(=O)OC)=C(C(=O)OC)[C@H]13	3%[9.22 µM]	/	-2%[7.66 µM]	/	/	/
COCCn1c(C)cc(C(=O)COC(=O)c2ccc([N+](=O)[O-])o2)c1C	3%	7%	0%	5%	12µM*	-1%
Cc1cc(N2CCN(C)CC2)ccc1NC(=O)c1c2c(nc3ccccc13)CCN(Cc1ccccc1)C2	-70%	-32%	-2%	-41%	-8%	23µM*
Nc1nnc(N2CCCCC2)s1	-19%	3%	-7%	-3%	12%	1%
O=C(NCCS(=O)(=O)N1CCN(c2ccccc2F)CC1)c1ccccc1C(F)(F)F	/	/	/	/	-7%	/
Cc1noc(C)c1S(=O)(=O)N1CCCC(C(=O)Nc2ccc(C(C)C)cc2)C1 (stereo unspecified)	?	/	/	/	0%	/
COc1cc(CNc2ncnc3c2[nH]c2ccc(C)cc23)cc(OC)c1	/	-8%	/	0%	27µM*	-11%
Cc1cccc(-n2cnc3sc(C)c(C)c3c2=O)c1	/	12%	/	1%	-12%	8%
CC(C)NC[C@@H](O)c1ccc(O)c2ncccc12	-6%[9.22 µM]	/	-5%[7.66 µM]	/	/	/
O=C(CNC(=O)c1ccco1)Nc1ccc2c(c1)OCCO2	/	1µM*	/	1.8µM*	6µM*	1.2µM*
S=c1[nH]nc(-c2ccncc2)n1/N=C/c1cn(-c2ccccc2)nc1-c1ccccc1	/	?	/	21%	2.7µM*	17%
COc1ccc(CNC(=O)Nc2ccc(C)cc2C)cc1	13%	-2%	-2%	5%	-3%	3%
COc1ccc2c(c1)c(=O)c(S(=O)(=O)c1ccc(F)cc1)cn2Cc1ccccc1Cl	-4%	/	/	/	1%	/
CC(=O)O[C@]1(C(C)=O)CC[C@H]2C3C=C(Cl)C4=CC(=O)[C@@H]5C[C@H]5[C@]4(C)C3CC[C@@]21C (stereo partly specified)	-35%	/	-3%	/	/	/
COc1ccc(/C=C(/CC(=O)Nc2ccccc2)c2nc3ccccc3s2)cc1	-22%	27%	-4%	13%	21µM*	9%
O=c1/c(=C\c2cc([N+](=O)[O-])cc([N+](=O)[O-])c2O)sc2nc3ccccc3n12	-3%	11%	-1%	-3%	9.5µM*	6%
CCC(=O)N1CCc2cc(S(=O)(=O)NC(C(=O)NCCc3ccc(OC)c(OC)c3)C(C)C)ccc21 (stereo unspecified)	6%	/	/	/	-10%	/
O=C(CCCn1c(=O)c2cccn2c2ccccc21)NCCc1ccc(Cl)cc1	/	/	/	/	3.8µM*	/
COc1cccc(/C=N/NC(=S)NC2CC3CC2C2C=CCC32)c1O (stereo unspecified)	/	-2%	/	0%	5.4µM*	7%
Cc1ccc(NC(=O)c2cnccn2)cc1C	/	3.2µM*	/	3.2µM*	11µM*	?
SMILES	SMN2 splice enh	Rab9 prom act	Luc counter	NPC1 promoter act	FLuc counter	ELG1 genotoxic
COc1ccc(N2CCN(c3ncnc4c3cnn4-c3ccc(C)c(Cl)c3)CC2)cc1	/	/	/	/	5%	/
Cc1ccc(-c2nnc(-c3ccccc3Br)o2)cc1	/	4µM*	/	4µM*	0.76µM*	?
Cc1noc(C)c1S(=O)(=O)N1CCc2nc(-c3ccccc3)c3c(c2C1)CO[C@@H](C)C3	-5%[9.22 µM]	/	-5%[7.66 µM]	/	/	/
CCOC(=O)c1ccc(NC(=O)c2cc(S(=O)(=O)N3CCOCC3)cn2C)cc1	/	-3%	/	4%	-15%	1%
CCOc1ccc2c(c1)c(=O)c(S(=O)(=O)c1ccc(Cl)cc1)cn2Cc1ccccc1C	-7%	/	/	/	0%	/
CCN1C(=O)c2cccc3c(S(=O)(=O)NCC4CCCO4)ccc1c23 (stereo unspecified)	/	-2%	/	0%	-1%	15µM*
O=C(Nc1ccc(F)cc1)/C(Cl)=C/c1ccccc1	14µM*	2.5µM*	-15%	4µM*	1.2µM*	?
Cc1ccc(C(=O)CC(=O)c2ccc(C)cc2O)cc1	/	?	/	?	17µM*	5%
O=C(c1ccccc1)c1coc2ccc(O)c(Cl)c12	12%	14%	-11%	13%	?	?
O=C(Nc1noc2ccccc12)c1c(F)cccc1F	22µM*	/	/	/	7.6µM*	/
COc1cc(NC(=O)c2nc3ccccc3n(C)c2=O)cc(OC)c1OC	-2%	/	/	/	-20%	/
CC(/C=C1\SC(=S)N(CC(=O)O)C1=O)=C\c1ccccc1	/	21%	/	?	17µM*	16%
CCN(Cc1ccncc1)C(=O)c1cc(COc2ccc(C)c(C)c2)on1	/	5%	/	-3%	-17%	-1%
CCCS(=O)(=O)c1c(S(=O)(=O)CCC)c2cc(C(C)(C)C)ccn2c1C(=O)c1ccccc1	-14%	/	/	/	-16%	/
COc1ccc(-c2ccc3ccccc3n2)cc1	13µM*	0.4µM*	?	0.71µM*	1.2µM*	0.92µM*
CSc1ccccc1C(=O)Nc1ccc2c(c1)CCC2	/	2%[1.84 µM]	/	?	15µM*	?
CCc1nnc(SCc2ccc(F)cc2Cl)c2cc3sc(C)cc3n12	/	/	/	/	0%	/
COc1cc(NC(=O)c2cnc(N)o2)cc(C(=O)Nc2cccc(C(F)(F)F)c2)c1	/	-6%	/	-3%	21µM*	-13%
COc1ccc(/C=C/C(=O)Nc2cccc(S(=O)(=O)NC3=NCCCCC3)c2)c(OC)c1	/	2%	/	4%	6µM*	-7%
Cc1ccc(NC(=O)c2cc(-c3ccco3)on2)cc1C	-9%	7%	0%	14%	2.7µM*	?
CCCSc1ncc(Cl)c(C(=O)N2CCN(c3cccc(Cl)c3)CC2)n1	-23%	/	/	/	-13%	/
COc1cccc([C@@H]2Oc3ccc(Br)cc3C[C@H]2OC(=O)NS(=O)(=O)c2ccc(C)cc2)c1	-4%	/	0%	/	/	/
CCOc1ccc(OCc2cccc(C(=O)N3CCCCCC3)c2)cc1	1.8µM*	0.28µM*	-2%	0.32µM*	0.54µM*	?
O=C(NCc1ccc(F)cc1)C1CCN(C(=O)c2ccc(-n3ccc4ccccc43)s2)CC1	/	/	/	/	-14%	/
CCc1ccc(-c2cc(N)n(-c3ccccc3)n2)cc1	5µM*	1.3µM*	-14%	0.56µM*	1.7µM*	2.6µM*
CCC(Cn1nnc2ccccc2c1=O)NC(=O)Nc1ccc(C)c(C)c1 (stereo unspecified)	-2%	/	/	/	-7%	/

Screens as filed in PubChem.
